Assay results taken from publication PMC11006913.
Where a chain is given by its changes, count along the chain named.

What was measured:
Assay in all cases: PBM; 200 nM protein, PBS
Conditions in all cases: dsDNA, one strand shown
[1] = target: T1, NKX2-4 (Homo sapiens, UniProt Q9H2Z4 175-261, P217L)
T1 sequence: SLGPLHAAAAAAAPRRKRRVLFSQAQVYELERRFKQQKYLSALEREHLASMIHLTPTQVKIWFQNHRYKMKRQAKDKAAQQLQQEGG

[2] = target: T2, NKX2-4 (Homo sapiens, UniProt Q9H2Z4 175-261, T231S)
T2 sequence: T1 sequence with L43P, T57S

[3] = target: T3, NKX2-4 (Homo sapiens, UniProt Q9H2Z4 175-261)
T3 sequence: T1 sequence with L43P

[4] = target: T4, NKX2-4 (Homo sapiens, UniProt Q9H2Z4 175-261, R246Q)
T4 sequence: T1 sequence with L43P, R72Q

Sequence	binding signal [1]	binding signal [2]	binding signal [3]	binding signal [4]
GCGCGACA	9.99 upbm affinity estimate (log intensity, higher = more binding, comparable within an allelic series)	10 upbm affinity estimate (log intensity, higher = more binding, comparable within an allelic series)	10 upbm affinity estimate (log intensity, higher = more binding, comparable within an allelic series)	10.1 upbm affinity estimate (log intensity, higher = more binding, comparable within an allelic series)
GCGGCGAC	9.68 upbm affinity estimate (log intensity, higher = more binding, comparable within an allelic series)	9.58 upbm affinity estimate (log intensity, higher = more binding, comparable within an allelic series)	9.61 upbm affinity estimate (log intensity, higher = more binding, comparable within an allelic series)	9.79 upbm affinity estimate (log intensity, higher = more binding, comparable within an allelic series)
CTCAAGAG	12.4 upbm affinity estimate (log intensity, higher = more binding, comparable within an allelic series)	12.8 upbm affinity estimate (log intensity, higher = more binding, comparable within an allelic series)	12.3 upbm affinity estimate (log intensity, higher = more binding, comparable within an allelic series)	13 upbm affinity estimate (log intensity, higher = more binding, comparable within an allelic series)
CAGTGCGC	9.85 upbm affinity estimate (log intensity, higher = more binding, comparable within an allelic series)	9.8 upbm affinity estimate (log intensity, higher = more binding, comparable within an allelic series)	9.86 upbm affinity estimate (log intensity, higher = more binding, comparable within an allelic series)	9.79 upbm affinity estimate (log intensity, higher = more binding, comparable within an allelic series)
ATGTCCGG	9.39 upbm affinity estimate (log intensity, higher = more binding, comparable within an allelic series)	9.43 upbm affinity estimate (log intensity, higher = more binding, comparable within an allelic series)	9.4 upbm affinity estimate (log intensity, higher = more binding, comparable within an allelic series)	9.49 upbm affinity estimate (log intensity, higher = more binding, comparable within an allelic series)
AAAGTAGC	11.5 upbm affinity estimate (log intensity, higher = more binding, comparable within an allelic series)	11.9 upbm affinity estimate (log intensity, higher = more binding, comparable within an allelic series)	11.5 upbm affinity estimate (log intensity, higher = more binding, comparable within an allelic series)	11.7 upbm affinity estimate (log intensity, higher = more binding, comparable within an allelic series)
CCTGCGCG	9.34 upbm affinity estimate (log intensity, higher = more binding, comparable within an allelic series)	9.28 upbm affinity estimate (log intensity, higher = more binding, comparable within an allelic series)	9.35 upbm affinity estimate (log intensity, higher = more binding, comparable within an allelic series)	9.37 upbm affinity estimate (log intensity, higher = more binding, comparable within an allelic series)
CGGAATCA	9.89 upbm affinity estimate (log intensity, higher = more binding, comparable within an allelic series)	9.89 upbm affinity estimate (log intensity, higher = more binding, comparable within an allelic series)	9.83 upbm affinity estimate (log intensity, higher = more binding, comparable within an allelic series)	9.94 upbm affinity estimate (log intensity, higher = more binding, comparable within an allelic series)
GGTCGCCA	9.68 upbm affinity estimate (log intensity, higher = more binding, comparable within an allelic series)	9.67 upbm affinity estimate (log intensity, higher = more binding, comparable within an allelic series)	9.7 upbm affinity estimate (log intensity, higher = more binding, comparable within an allelic series)	9.8 upbm affinity estimate (log intensity, higher = more binding, comparable within an allelic series)
GCAAGTGC	11.9 upbm affinity estimate (log intensity, higher = more binding, comparable within an allelic series)	12.1 upbm affinity estimate (log intensity, higher = more binding, comparable within an allelic series)	11.7 upbm affinity estimate (log intensity, higher = more binding, comparable within an allelic series)	12.2 upbm affinity estimate (log intensity, higher = more binding, comparable within an allelic series)
CCCGGCCC	9.77 upbm affinity estimate (log intensity, higher = more binding, comparable within an allelic series)	9.78 upbm affinity estimate (log intensity, higher = more binding, comparable within an allelic series)	9.81 upbm affinity estimate (log intensity, higher = more binding, comparable within an allelic series)	9.84 upbm affinity estimate (log intensity, higher = more binding, comparable within an allelic series)
GGCAGTCA	10.1 upbm affinity estimate (log intensity, higher = more binding, comparable within an allelic series)	10 upbm affinity estimate (log intensity, higher = more binding, comparable within an allelic series)	9.98 upbm affinity estimate (log intensity, higher = more binding, comparable within an allelic series)	10.1 upbm affinity estimate (log intensity, higher = more binding, comparable within an allelic series)
CAACCGTC	9.81 upbm affinity estimate (log intensity, higher = more binding, comparable within an allelic series)	9.78 upbm affinity estimate (log intensity, higher = more binding, comparable within an allelic series)	9.8 upbm affinity estimate (log intensity, higher = more binding, comparable within an allelic series)	9.85 upbm affinity estimate (log intensity, higher = more binding, comparable within an allelic series)
ACATGCAG	9.48 upbm affinity estimate (log intensity, higher = more binding, comparable within an allelic series)	9.63 upbm affinity estimate (log intensity, higher = more binding, comparable within an allelic series)	9.52 upbm affinity estimate (log intensity, higher = more binding, comparable within an allelic series)	9.48 upbm affinity estimate (log intensity, higher = more binding, comparable within an allelic series)
CCCCGCCG	9.51 upbm affinity estimate (log intensity, higher = more binding, comparable within an allelic series)	9.45 upbm affinity estimate (log intensity, higher = more binding, comparable within an allelic series)	9.54 upbm affinity estimate (log intensity, higher = more binding, comparable within an allelic series)	9.57 upbm affinity estimate (log intensity, higher = more binding, comparable within an allelic series)
GAAGAGTA	11.9 upbm affinity estimate (log intensity, higher = more binding, comparable within an allelic series)	12.2 upbm affinity estimate (log intensity, higher = more binding, comparable within an allelic series)	11.7 upbm affinity estimate (log intensity, higher = more binding, comparable within an allelic series)	12.2 upbm affinity estimate (log intensity, higher = more binding, comparable within an allelic series)
CGCACGCG	9.51 upbm affinity estimate (log intensity, higher = more binding, comparable within an allelic series)	9.45 upbm affinity estimate (log intensity, higher = more binding, comparable within an allelic series)	9.53 upbm affinity estimate (log intensity, higher = more binding, comparable within an allelic series)	9.45 upbm affinity estimate (log intensity, higher = more binding, comparable within an allelic series)
AGTGCTTA	12 upbm affinity estimate (log intensity, higher = more binding, comparable within an allelic series)	12.2 upbm affinity estimate (log intensity, higher = more binding, comparable within an allelic series)	11.9 upbm affinity estimate (log intensity, higher = more binding, comparable within an allelic series)	12.2 upbm affinity estimate (log intensity, higher = more binding, comparable within an allelic series)
